Compound activity: PubChem, National Center for Advancing Translational Sciences (NCATS)
The list is not random: actives were taken first. Their share in the collection is about 0.96%.
A488 autofl: compound fluoresces in the A488 spectral region; compound autofluorescence, A488 spectral region, dye equivalency; Compound Type: qHTS ECL - MLSMR; max dye equivalency, M; 59,000 tested, 0.1% active; AID 591
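Intrinsic compound fluorescence is measured in 100 mM Tris buffer at pH 8.0 following 15 min incubation at room temperature. Intensities at 480 nm excitation/540 nm emission are calibrated to an on-plate A488 concentration series, giving dye-equivalent concentrations.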
Resorufin autofl: compounds fluorescent in resorufin spectral region; Compound fluorescence, resorufin region 547/598 nm, buffer; hits give high values; max dye-equivalent concentration, M; 59,000 tested, 0.04% active; AID 588
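Tris 100 mM pH 8.0; compound added, 15 min RT; CCD imager read, ex 547 nm/em 598 nm; signal normalized to resorufin standard curve (six concentrations per plate) as dye-equivalent concentration.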
Rhodamine fluor: compound autofluorescence in rhodamine spectral region. 59,000 tested, 0.05% active. AID 594. Rhodamine-region fluorescence, 547/598 nm, Tris buffer; hits give high values. max dye-equivalent concentration, M; in the data active = max dye-equivalent concentration above about 11 nM; inconclusive = between about 1.1 nM and that limit
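Compound fluorescence in 100 mM Tris, pH 8.0, read after 15 min at room temperature with 547 nm excitation and 598 nm emission. Output is dye-equivalent concentration from an on-plate rhodamine standard series.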
Fluorescein autfl: compound autofluorescence in fluorescein spectral region; Compound autofluorescence, 480/540 nm, fluorescein-equivalent; hits give high values; max fluorescein-equivalent concentration, M; 59,000 tested, 0.91% active; in the data active = max fluorescein-equivalent concentration above about 10 nM; inconclusive = between about 1.1 nM and that limit
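First, buffer (100 mM Tris, pH 8.0) dispensed; second, compounds and fluorescein standards pinned in; third, 15 min room-temperature incubation; finally, imaging at ex 480 nm/em 540 nm. Fluorescence normalized against the six-point fluorescein curve.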
A647 autofl: compound fluoresces in the A647 spectral region; 59,000 tested, under 10 active; Compound fluorescence, A647 channel (570/671 nm), Tris buffer; AID 592; max dye-equivalent concentration, M;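 also: values scaled relative to a standard on each plate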
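Spectral profiling of library compounds in pH 8.0 Tris: 15 min room-temperature incubation, single ex/em pair (570/671 nm), response normalized to Alexa 647 equivalents.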
Texas Red fluor: Texas Red region autofluorescence | Compound fluorescence, Texas Red channel, 547/618 nm; hits give high values | max dye-equivalent concentration, M | 59,000 tested, 0.06% active; in the data active = max dye-equivalent concentration above about 10 nM; inconclusive = between about 1.1 nM and that limit
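Fluorescence at ex 547/em 618 nm, normalized against an on-plate Texas Red standard series to give dye-equivalent concentration per compound concentration. Buffer 100 mM Tris, pH 8.0; 15 min RT incubation before CCD imaging.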
Starred values were filed as active, the others as inactive; i = inactive; ? = inconclusive; ! = a repeat was not active. Unless noted, no rule for the calls is given here.

SMILES | A488 autofl | Resorufin autofl | Rhodamine fluor | Fluorescein autfl | A647 autofl | Texas Red fluor
O=C1c2ccccc2C(=O)N1CCC(=O)N1CCCc2ccccc21 | i | i | i | i | 1.7e-08 | i
C=CCn1c(=O)/c(=C/c2ccc(O)cc2)s/c1=C(/C#N)c1nnc2n1CCCCC2 | ? | i | i | 9.4e-08M* | 1.7e-08 | i
CN=Cc1sc2ccccc2c1O | i | i | i | i | 2.2e-08 | i
O[C@@H]1CC[C@H]2Cc3ccccc3N=C21 | i | i | i | i | 4.4e-09 | i
N=c1c(C(=O)NCc2ccco2)cc2c(=O)n3ccccc3nc2n1Cc1ccc(Cl)cc1 | i | i | i | ? | 3.2e-09 | ?
O=C(/C=C\c1ccc(O)cc1)c1ccc(O)cc1O | ? | i | i | 3.7e-08M* | 2e-08 | ?
CN(C)CN1C(=O)S/C(=C2/C(=O)N(CN(C)C)c3ccccc32)C1=O | i | i | i | i | 1e-09 | i
CCOC(=O)C1=C(C)NC(C)=C(C(=O)OC)[C@@H]1c1cccc(Cl)c1Cl | i | i | i | ? | 4e-08 | i
Cc1cccn2c(=O)c3cc(C#N)c(=NC(=O)c4ccc5c(c4)OCO5)n(CC(C)C)c3nc12 | i | i | i | i | 3.6e-08 | i
CCCn1c(=N)c(C(=O)NCc2ccc3c(c2)OCO3)cc2c(=O)n3cccc(C)c3nc21 | i | i | i | 1.4e-08M* | 2.6e-09 | i
CCOC(=O)c1ccc(CC(=O)c2oc3cc(O)ccc3c2C)o1 | i | i | i | 2.3e-08M* | 4.9e-09 | ?
C=CCNc1nc(N)c(C(=O)Nc2cc(C)on2)s1 | i | i | i | i | 1e-09 | i
Cn1cc[nH]c1=S | i | i | i | 2.2e-08M* | 1.8e-08 | i
Cn1c(=O)[nH]c2cc(Cl)cnc21 | i | i | i | 1.8e-08M* | 9e-08 | i
C=CCOC(=O)C(C#N)c1nc2ccccc2nc1N1CCN(Cc2ccc3c(c2)OCO3)CC1 (stereo not drawn) | i | i | i | 1.2e-08M* | 1e-09 | i
N#CC(C(=O)OC1CCCCC1)c1nc2ccccc2nc1N1CCCCC1 (stereo not drawn) | i | i | i | 1.3e-08M* | 3.9e-09 | i
C=CCNC(=O)C(C#N)c1nc2ccccc2nc1N1CCCCCC1 (stereo not drawn) | i | i | i | 1.3e-08M* | 1e-09 | i
CC(C)C1=CC2=CC[C@H]3[C@@](C)(CCC[C@]3(C)C(=O)O)[C@@H]2CC1 | i | i | i | i | 1.9e-09 | i
CC(C)n1c(=NC(=O)c2ccco2)c(C#N)cc2c(=O)n3ccccc3cc21 | i | i | i | 1.1e-08M* | 1e-09 | ?
CCOC(=O)c1cc2c(=O)n3ccccc3nc2n(Cc2ccc(Cl)cc2)c1=N | 2.6e-08M* | i | i | 3.4e-07M* | 1e-09 | i
CC(=O)N1CCN(c2ccc(N=Cc3c(O)n(Cc4ccccc4)c(=O)[nH]c3=O)cc2)CC1 | i | i | i | 1.9e-08M* | 6.2e-09 | i
Cc1cnc(CNc2ccnc(-c3ccc(N(C)C)cc3)n2)cn1 | i | i | i | ? | 4.3e-08 | i
O=C(O)CCC/C=C\C[C@H]1[C@@H](/C=C\[C@@H](O)C2Cc3ccccc3C2)[C@H](F)C[C@H]1O | i | i | i | i | 6.2e-09 | i
CCCCCCOC(=O)C(C#N)c1nc2ccccc2nc1N1CCCCC1 (stereo not drawn) | i | i | i | 1e-08M* | 2.6e-08 | i
Nc1n[nH]c2ccccc12 | i | 1.1e-08M* | 1.5e-08M* | ? | 4.4e-08 | 2.9e-08M*
SMILES | A488 autofl | Resorufin autofl | Rhodamine fluor | Fluorescein autfl | A647 autofl | Texas Red fluor
Nc1[nH]c(=S)[nH]c(=O)c1N=Nc1c(Br)cc(S(N)(=O)=O)cc1Br | i | i | i | i | 1.4e-08 | i
CC(=O)OCC(=O)[C@@]1(O)CC[C@@H]2[C@@H]3CCC4=CC(=O)CC[C@@]4(C)[C@H]3C(=O)C[C@]21C | i | i | i | i | 1.2e-08 | ?
O=C(c1ccccc1C(=O)N1CCN(c2ccccc2)CC1)N1CCN(c2ccccc2)CC1 | i | i | i | 1.5e-08M* | 1.3e-08 | i
Nc1nc(Cn2nnc(-c3ccccc3F)n2)nc(N2CCOCC2)n1 | i | i | i | i | 1.8e-08 | i
C=C[C@@](C)(O)CC[C@H]1[C@]2(C)CCCC(C)(C)[C@H]2CC[C@]1(C)O | i | i | i | ? | 1e-08 | i
Nc1ccccc1S[C@@H](C[N+](=O)[O-])c1ccc2c(c1)OCO2 | i | i | i | ? | 4.2e-08 | i
Cc1cccc(S(=O)(=O)c2c(N)n(Cc3ccco3)c3nc4ccccc4nc23)c1 | i | i | i | 1.7e-08M* | 1.5e-08 | i
CCN(CC)CCN1C(=O)c2cccc3cc(N)cc(c23)C1=O | ? | i | i | 3.9e-08M* | 1.2e-09 | i
O=c1[nH]c2[nH]c(=S)[nH]c(=S)c2[nH]1 | i | i | i | i | 1e-09 | i
O=C(c1cnn2c(C(F)(F)F)cc(-c3ccc4c(c3)OCO4)nc12)N1CCCCC1 | i | i | i | i | 3.3e-08 | i
C[C@H](O)[C@H](O)[C@@H](O)c1cnc2nc(N)[nH]c(=O)c2n1 | i | i | i | i | 1e-09 | i
CCCNC[C@H](O)COc1ccccc1C(=O)CCc1ccccc1 | i | i | i | ? | 2.5e-08 | i
Cc1ccc(C[C@H](Cc2nc3ccccc3[nH]2)c2nc3ccccc3[nH]2)cc1 | i | i | i | i | 4.2e-09 | i
Cc1ccnn2c(-c3ccccc3)c3c(=O)n(C)c(=O)n(C)c3c12 | i | i | i | 1.2e-08M* | 9.5e-09 | i
N#Cc1c(/N=C/c2ccco2)sc2c1CCCCC2 | i | i | i | i | 1e-09 | i
CN1CC=C2C(C#N)=C(N)C(C#N)(C#N)C(Cc3ccccc3)C2C1 (stereo not drawn) | ? | i | i | 3.7e-08M* | 2e-09 | ?
COc1cccc(-c2ccc3ncnc(NCc4ccc(OC)cc4OC)c3c2)c1 | i | i | i | ? | 1.6e-08 | i
COc1cccc2cc(C(=O)N3CCc4ccccc43)c(=O)oc12 | i | i | i | i | 1.2e-08 | i
COc1ccc2c(OC)c3ccoc3nc2c1OC | i | i | i | 1e-08M*! | 1e-09 | ?
CCC1C2CN(C(C)=O)CC=C2C(C#N)=C(N)C1(C#N)C#N (stereo not drawn) | i | i | i | ? | 1.2e-08 | i
O=C(NC1=NCCS1)C1Cc2ccccc2CN1C(=O)c1ccccc1 (stereo not drawn) | i | i | i | i | 7e-09 | ?
C[C@@]12CCC(=O)C=C1CC[C@H]1[C@H]3CC[C@](O)(C(=O)CO)[C@]3(C)CC[C@@H]12 | i | i | i | ? | 5.5e-08 | i
